# CYP2C9 inh – blockers of cytochrome P450 2C9 activity – biochemical, luminescence, ADME assay, primary screen; P11712; CYP2C9 Supersomes, luciferin-H conversion; inhibition, % at 5 µM; 20% of 96,000 active; AID 777, 2007;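 active means blocking of liver enzyme CYP2C9 beyond about 50% at 5 µM, limit read from the data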
# CYP2C19 act – human CYP2C19 activators, primary screen, biochemical, luminescence; recombinant CYP2C19, luciferin-H EGE luminescence; active compounds read high; 0 = fully inhibited enzyme, 1 = untreated enzyme; activation factor at 5 µM; AID 1025, 2008; 96,000 tested, under 10 active; Cytochrome P450 2C19 (Homo sapiens), P33261;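 active means activation factor of at least 2 at 5 µM in the primary screen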;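 further: 0 = wells with 2.5 mM tranylcypromine and 1 = vehicle-only wells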
# Target sequence (P33261 whole entry, looked up): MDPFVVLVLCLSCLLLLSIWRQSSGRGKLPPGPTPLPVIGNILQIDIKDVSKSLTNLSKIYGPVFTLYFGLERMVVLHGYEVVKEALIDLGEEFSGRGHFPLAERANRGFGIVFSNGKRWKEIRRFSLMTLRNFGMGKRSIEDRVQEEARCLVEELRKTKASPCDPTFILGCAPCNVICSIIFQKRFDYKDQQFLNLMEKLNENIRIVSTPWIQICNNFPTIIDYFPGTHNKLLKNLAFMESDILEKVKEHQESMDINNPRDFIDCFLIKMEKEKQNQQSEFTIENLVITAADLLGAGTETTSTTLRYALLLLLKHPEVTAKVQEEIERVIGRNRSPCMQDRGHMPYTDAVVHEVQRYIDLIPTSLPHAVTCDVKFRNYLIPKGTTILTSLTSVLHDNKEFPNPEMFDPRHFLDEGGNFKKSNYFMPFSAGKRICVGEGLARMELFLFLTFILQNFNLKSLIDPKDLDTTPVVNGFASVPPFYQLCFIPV
# CYP2C19 inhib – blockers of cytochrome P450 2C19 activity – biochemical, luminescence, ADME assay, primary screen | 21% of 96,000 active | CYP2C19 Supersomes, luciferin-H EGE luminescence, 30 min | inhibition, % at 5 µM | P33261 | AID 778, 2007;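 active means CYP2C19 inhibition above a set limit at 5 µM in the primary screen, cut at about 50% in these data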;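 further: plate controls were negative control wells for no effect and 2.5 mM tranylcypromine positive control for full effect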
# PLAP activator – PLAP enzyme activators, biochemical, luminescence, HTS; Alkaline phosphatase, placental type (Homo sapiens), P05187; purified PLAP enzyme, luminescent substrate read-out; active compounds read high; activation fold at 20 µM; 1.2% of 96,000 active; in the data active means activation fold above about 2
# CYP2C9 act – human CYP2C9 activators, primary screen, biochemical, luminescence. Cytochrome P450 2C9 (Homo sapiens), P11712. recombinant CYP2C9, luciferin-H conversion; active compounds read high; factor 1 = untreated enzyme, 0 = blocked. activation factor at 5 µM. 1.4% of 96,000 active;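 active means activation factor of 2 or more for CYP2C9 at a 5 µM dose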;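 further: 0 = sulfaphenazole-blocked wells and 1 = vehicle-only wells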
# The depositor's hits bear a star. Shown are actives, neighbours in structure and some others; about 31% of the full set was active somewhere.
SMILES,CYP2C9 inh,CYP2C19 act,CYP2C19 inhib,PLAP activator,CYP2C9 act
COc1ccc(S(=O)(=O)N(CC(=O)NCC2CCCO2)c2ccccc2)cc1OC (stereo not given),29,0.7,33,1,0.7
COCCNc1ncnc2nc[nH]c12,-2,1.1,-11,1,1
CCN(CC)c1nc(N)c2c(N)n(-c3ccccc3C)c(=S)c(C#N)c2c1C#N,22,0.9,10,1.4,0.8
CC(C)CCn1c(SCC(N)=O)nc2c1c(=O)n(C)c(=O)n2C,-2,1.1,-14,1.2,1
Cc1ccc2c(c1)nnn2C1CCN(S(=O)(=O)c2ccc(C(=O)N3CC(C)CC(C)C3)cc2)CC1 (stereo not given),88*,0,98*,1.8,0.1
COCC(=O)N(c1ccc(C(C)C)cc1)C1C=CS(=O)(=O)C1 (stereo not given),-2,1,-4,0.8,1
COC(=O)c1cc(NS(=O)(=O)c2ccc(N3CCCCC3)c([N+](=O)[O-])c2)cc(C(=O)OC)c1,22,0.9,10,1.1,0.8
COc1cccc(/C=N/n2c(-c3cccs3)n[nH]c2=S)c1,40,0.7,25,1,0.6
CCN(C#N)c1nc(N(C)C)nc(N(C)C)n1,-53,1.1,-8,0.9,1.5
CCOC(=O)c1cnc(=O)[nH]c1C,-3,1.1,-9,1.1,1
COc1ccccc1NC(=O)C12CC3CC(C1)CC(c1ccc(C)cc1)(C3)C2,-4,0.4,57*,0.8,1
CC(NC(=O)CSc1ncnc2nc[nH]c12)c1ccccc1 (stereo not given),94*,0.8,23,1.4,0.1
O=C(c1ccco1)N1CCN(C(=O)c2ccccc2OC(=O)C23CC4CC(CC(C4)C2)C3)CC1,65*,0.2,79*,1.6,0.3
CN1c2ccccc2C(C)(C)C12C=Nc1c(ccc3ccccc13)O2 (stereo not given),33,0.9,7,1,0.7
COc1ccc(CCC(=O)N2CC(C)OC(C)C2)cc1 (stereo not given),10,0.7,28,1.2,0.9
N#Cc1ccc(-c2ccc(F)cc2)nc1SCC(=O)Nc1sc2c(c1C#N)CCC2,-3,1.1,-11,1,1
O=c1ccc2c(o1)/C(=C/C=C(Cl)Cl)CCC2,-7,1.1,-5,0.9,1.1
CCOc1ccccc1C1CC(=O)NC(SCC(=O)Nc2nccs2)=C1C#N (stereo not given),67*,0.4,60*,1.7,0.3
C=Cc1cccc(NC(=O)COc2ccccc2)c1,-5,0.1,87*,0.8,1.1
COC(=O)c1cc(NC(=O)Cn2c(=O)cnc3ccccc32)cc(C(=O)OC)c1,89*,0.8,19,1,0.1
COc1ccc(-n2nnc3c(=O)n(Cc4cc(C)ccc4C)cnc32)cc1,72*,0.6,36,0.9,0.3
CCC1(C(=O)OC)NC(c2ccccc2OC)C2C(=O)N(C)C(=O)C21 (stereo not given),-23,1.2,-22,1,1.2
CCCNC(=O)NC(=O)CSc1nc2ccccc2n1CC(C)C,53*,0.1,88*,1.5,0.5
CCC(C)COC(=O)C(C#N)c1nc2ccccc2nc1N1CCCCC1 (stereo not given),66*,0.5,50,0.8,0.3
CN(C)S(=O)(=O)c1ccc(C(=O)OCC(=O)c2ccc(OC(F)F)cc2OC(F)F)cc1,48,0.1,86*,1.2,0.5
SMILES,CYP2C9 inh,CYP2C19 act,CYP2C19 inhib,PLAP activator,CYP2C9 act
CCCc1cc2c(cc1NC(=O)c1ccccc1Cl)OCO2,49,0.1,94*,1,0.5
Cc1ccc(CC2CC(=O)N(Cc3ccco3)C2=O)cc1 (stereo not given),55*,0.1,88*,1.6,0.4
COCCn1nnnc1C(c1cccs1)N1CCN(c2ccccc2)CC1 (stereo not given),51*,0.6,44,1.1,0.5
COc1ccc(C)cc1NC(=O)COC(=O)C1CC1,-31,1.1,-14,0.8,1.3
Cc1ccc2cc(CN(Cc3ccco3)C(=O)c3cccs3)c(=O)[nH]c2c1,31,0.6,36,0.9,0.7
O=C(CSc1nnnn1Cc1ccccc1)Nc1ccc2c(c1)OCCO2,83*,0.2,82*,1,0.2
C=C(C)c1cccc(C(C)(C)NC(=O)N(Cc2ccccc2)Cc2ccco2)c1,72*,0.6,42,0.9,0.3
CC(C)CNC(=O)C1CCN(c2ccc(S(=O)(=O)N3CCOCC3)cc2)CC1,28,1.1,-14,1.3,0.7
C=CCc1ccc(OCC(O)CN2CCC(Cc3ccccc3)CC2)c(OC)c1 (stereo not given),-7,0.5,55*,1.7,1.1
O=C(CCCc1ccccc1)NCCN1CCOCC1,0,0.6,40,0.9,1
CC(=O)NCCCc1c[nH]c2ccc(Cl)cc12,47,0.2,80*,1.1,0.5
CC(=O)NC(Cc1c[nH]c2ccccc12)C(=O)Nc1ccc2c(c1)OCO2 (stereo not given),-7,0.9,5,1,1.1
COC(=O)c1sccc1NC(=O)c1ccc(Cl)s1,3,0.7,28,0.8,1
Cn1c(CCCNC(=O)c2ccccc2)nc2ccccc21,-138,0.7,32,1.1,2.4*
O=c1cc(O)n(-c2ccc(Cl)cc2)c(=S)[nH]1,43,0.9,12,1.7,0.6
COc1ccc(CCNC(=O)CCNS(=O)(=O)c2cccc3nonc23)cc1OC,18,0.3,72*,1.2,0.8
Cc1cccc(N2CCN(C(=O)c3cc4n(n3)C(C(F)(F)F)CC(c3ccco3)N4)CC2)c1C (stereo not given),88*,1,1,1.2,0.1
CN1CCN(C2=C(Cl)C(=O)N(c3cccc(Cl)c3)C2=O)CC1,11,0.8,15,1.2,0.9
O=C(CC1C(=O)NCCN1C(=O)Nc1ccccc1)Nc1cccc(C(F)(F)F)c1 (stereo not given),34,0.8,17,0.9,0.7
CCC(=O)Nc1cc(-c2nn(C)c(=O)c3ccccc23)ccc1N1CCOCC1,62*,0.7,34,2*,0.4
COc1ccc(N2CC(C(=O)Nc3ncccc3C)CC2=O)cc1 (stereo not given),22,1,-2,0.9,0.8
CCOc1ccc(NC2=C(Cl)C(=O)N(Cc3ccccc3)C2=O)cc1,5,1,-2,0.8,1
Cc1ccc(CN(c2ccc(C(=O)N3CCOCC3)cc2)S(C)(=O)=O)cc1,15,0.9,13,1.7,0.9
NC(=O)CSc1nc2c(sc3ccccc32)c(=O)n1CCCN1CCOCC1,5,0.8,16,1.2,1
Cc1cc(C)c2cc(C#N)c(NCCOC(=O)c3ccccc3C)nc2c1,68*,0.4,62*,1.2,0.3
CCOC(=O)CCSc1nc2c(c(C(F)(F)F)c1C#N)CCC2,67*,0.2,78*,1.5,0.3
COc1ccc(-c2nnn(CC(=O)N(C3CCCCC3)C(C)C(=O)NC3CCCC3)n2)cc1OC (stereo not given),68*,0.2,83*,2*,0.3

# Source: PubChem BioAssay
